Several values for one entry are separate records, joined by “and”; a condition that tells them apart may be missing. Equal entries are not always repeated. Inconclusive results are not listed. Entries that show only a call come without a potency. Activity calls are given as the source filed them. Calls come from the whole dose curve; as a rule, active = well fitted cell-killing curve with a large enough effect in the repeat runs; inconclusive = weak or mixed curves; inactive = flat fitted curve, though single readings scatter.
Potency is the fitted concentration of half-maximal effect.

A short description of the assay: qHTS assay to identify small molecule antagonists of the estrogen receptor beta (ER-beta) signaling pathway - cell viability counter screen (AID 1259382). Note: nearly all actives have a fitted effect of over 55% in size. Conditions: ER-beta-UAS-bla HEK293T viability, CellTiter-Glo luminescence, 16 h; series mostly up to 92.4 µM. The text has this: U.S. Tox21 Program National Center for Advancing Translational Sciences [NCATS] NIH Chemical Genomics Center [NCGC] U.S. Environmental Protection Agency [EPA] National Institutes of Environmental Health Sciences [NIEHS] National Toxicology Program [NTP] U.S. Food and Drug Administration [FDA] Tox21 Assay Overview: Estrogen receptor (ER), a nuclear hormone receptor, plays an important role in development, metabolic homeostasis and reproduction. Two subtypes of ER, ER-alpha and ER-beta, have similar expression patterns with some uniqueness in both types. Endocrine disrupting chemicals (EDCs) and their interactions with steroid hormone receptors like ER causes disruption of normal endocrine function. To identify the compounds that inhibit ER signaling, an ER-beta-UAS-bla GripTite cell line (Life Technologies, Madison, WI, USA) containing a beta-lactamase reporter gene under the control of an UAS response element was used to screen Tox21 10K compound library. The cytotoxicity of the Tox21 compound library against the ER-beta-bla cell line was tested in parallel by measuring the cell viability using CellTiter-Glo assay in the same wells.
Tox21 Assay Protocol Summary: ER-beta-UAS-bla HEK293T cells were dispensed at 2,000 cells/4 uL of assay medium containing 2% charcoal stripped FBS per well into black wall/clear-bottom 1536-well plates using a Multidrop Combi (ThermoFisher Scientific, Waltham, MA) dispenser. After the assay plates were incubated at a 37C and 5% CO2 for 6 hr, 23 nL of compounds dissolved in DMSO, positive controls or DMSO only was transferred to the assay plate by a Pintool station (Kalypsys, San Diego, CA), followed by addition of 1 uL (1nM as final concentration) of 17-beta-estradiol (E2) in assay medium using a Flying Reagent Dispenser (FRD, Aurora Discovery, San Diego, CA). The plates were incubated at 37C and 5% CO2 for 16 hr. Then 1 uL of LiveBLAzer B/G FRET substrate was added using a Flying Reagent Dispenser, the plates were incubated at room temperature for 2 hours, and fluorescence intensity was measured by an Envision plate reader (PerkinElmer, Shelton, CT). For cell viability readout that measures cytotoxicity, 4 uL/well of CellTiter-Glo reagent was added into the assay plates using a FRD. After 30 min incubation at room temperature, the luminescence intensity in the plates was measured using a ViewLux (PerkinElmer) plate reader.
(In qHTS, concentration-response curves come from the screen itself.)
As for `Cc1onc(-c2c(Cl)cccc2Cl)c1C(=O)N[C@@H]1C(=O)N2[C@@H]1SC(C)(C)[C@@H]2C(=O)O`, the Potency result is “inactive”. The same measure for `COc1cc(-c2ccc(N=C=O)c(OC)c2)ccc1N=C=O`: “inactive”; for `CSc1ccc(C(=O)c2[nH]c(=O)[nH]c2C)cc1`: “inactive”; for `CCCCCCCCCCCCc1ccc(O)cc1`: 48.6 µM (active). Under `CN(C)C(=O)C1(N2CCCCC2)CCN(CC[C@@]2(c3ccc(Cl)c(Cl)c3)CN(C(=O)c3ccccc3)CCO2)CC1` stands 28.6 µM (active).

For `CCCCCCCC(=O)[O-].CCCCCCCC(=O)[O-].[Zn+2]`, the Potency result is “inactive”. Under `CCCCCCCCCCn1cc[n+](CCCCCCCCCC)c1C` stands 27.3 µM (active); under `O=c1c(-c2ccccc2)c1-c1ccccc1`, “inactive”; under `CNC(=O)c1ccccc1`, “inactive”. Under `O=C(Nc1cccc(C(F)(F)F)c1)c1cc(Br)cc(Br)c1O` stands 27.3 µM (active); under `Cc1cccc(S(=O)(=O)O)c1C`, “inactive”. `COC(=O)C1=C(C)NC(C)=C(C(=O)OCCc2ccc(N3CCN(C(c4ccccc4)c4ccccc4)CC3)cc2)C1c1cccc([N+](=O)[O-])c1` (stereo not given): the Potency entry was “inactive”.

As to `CC(C)(C)c1ccc(C(=O)CCCN2CCC(OC(c3ccccc3)c3ccccc3)CC2)cc1`, the Potency was 23.7 µM (active).

For the compound `CC(C)(C)CC(C)(C)c1ccc(OCCOCC[N+](C)(C)Cc2ccccc2)cc1`, the Potency was 27.3 µM (active) and 15 µM (active).

Turning to `OC1(c2ccc(Cl)c(C(F)(F)F)c2)CCN(CCCC(c2ccc(F)cc2)c2ccc(F)cc2)CC1`, the Potency was 10.6 µM (active). Under `Oc1cccc2cc3cccc(O)c3c(O)c12` stands “inactive”. The same measure for `O=C(Nc1cccc([N+](=O)[O-])c1)c1cc2ccccc2cc1O`: 0.77 µM (active).

As to `CCCCCOc1ccccc1/C(=C\SC)n1ccnc1`, the Potency was 29.8 µM (active). Under `O=C(c1ccc(O)cc1O)c1ccc(O)cc1O` stands “inactive”; under `CCCCCCCCCCCCCC[P+](CCCC)(CCCC)CCCC` (tested in a mixture with another compound), 27.5 µM (active). The same measure for `[Cl][Bi]([Cl])([c]1ccccc1)([c]1ccccc1)[c]1ccccc1`: 8.58 µM (active); for `N=C1C=CC(=C(c2ccc(N)cc2)c2ccc(N)cc2)C=C1`: “inactive”. The same measure for `CCc1cc(Cc2cc(CC)cc(C(C)(C)C)c2O)c(O)c(C(C)(C)C)c1`: 24.3 µM (active); for `COc1cc(/C=C/C(=O)O[C@H]2CC[C@]34C[C@]35CC[C@]3(C)[C@@H]([C@H](C)CCC=C(C)C)CC[C@@]3(C)[C@@H]5CC[C@H]4C2(C)C)ccc1O`: “inactive”. On to `Cc1cc(N)c(S(=O)(=O)O)cc1Cl`, for which the Potency entry is “inactive”.

On to `O=c1cc(-c2ccc(O)cc2)oc2cc(O)cc(O)c12`, for which the Potency result is “inactive”. The same measure for `Cc1cc(O)c2ccccc2c1O`: 23.7 µM (active); for `Cc1cc(O)c(C(C)(C)C)cc1Sc1cc(C(C)(C)C)c(O)cc1C`: 24.3 µM (active); for `CC1=C(/C=C/C(C)=C/C=C/C(C)=C/C=O)C(C)(C)CCC1`: 30.5 µM (active). Under `N=C1N=C(N)c2cc3ccccc3cc21` stands 38.6 µM (active). For `COc1ccc(C(=O)/C(Br)=C\C(=O)O)cc1`, the Potency entry was “inactive”.

Regarding `CC[C@H](c1ccc(O)cc1)[C@@H](CC)c1ccc(O)cc1`, the Potency result was “inactive”. The same measure for `CN1CCN(CCC(=O)N2c3ccccc3Sc3ccc(C(F)(F)F)cc32)CC1`: 16.8 µM (active); for `CCCCCCCCCCCCCCCCCC[N+](C)(C)C`: 30.7 µM (active). The same measure for `Oc1ccc2cc(SSc3ccc4cc(O)ccc4c3)ccc2c1`: “inactive”; for `OCc1c[nH]c2ccccc12`: “inactive”.

`Cc1cccc(CN2CCN(C(c3ccccc3)c3ccc(Cl)cc3)CC2)c1` (stereo not given): the Potency entry is “inactive”.

As for `Cc1cccc(N(C)C(=S)Oc2ccc3c(c2)C2CCC3C2)c1` (stereo not given), the Potency result is “inactive”.

For `CC(C)(C)C(=O)OCOC(=O)[C@@H]1N2C(=O)[C@@H](NC(=O)[C@H](N)c3ccccc3)[C@H]2SC1(C)C`, the Potency entry is “inactive”. Under `CC(C)C(C)(C)C(C)(C)C(C)(C)S` stands “inactive”.

The values above are taken from PubChem BioAssay (Tox21).
